From PubChem BioAssay (NCI) come the findings set out here.

About 83,000 compounds went through this panel and 20% of them were active in at least one assay; those are over-represented in the sample as a whole.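 The test compound was applied at a single concentration to cells in 96-well plates for 48 hours, and percent growth was recorded.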 Unmarked numbers belong to inactive results. Activity calls are given as the source filed them. Rule for the calls: active = growth percent below 10; inactive = the rest.

The first assay relates to NCI-H226 lung. Kind of assay: NCI-60 one-dose screen, 48 h (100 = growth as untreated, 0 = no growth, -100 = all killed). To be noted: 10 µM unless noted.
As to `CO[C@H](C(=O)O)[C@@H]1Cc2cc3cc(OC4CC(OC5CC(O)C(O)C(C)O5)C(O)C(C)O4)c(C)c(O)c3c(O)c2C(=O)[C@H]1OC1CC(OC2CC(OC3CC(C)(O)C(O)C(C)O3)C(O)C(C)O2)C(O)C(C)O1` (some centres undefined), the growth was 0.862% (active).
For the molecule `O=C(Nc1ccc(Cl)cc1)Nc1nccs1`, the growth was 69.9%.
In the case of `CCn1cnc2c(Nc3cccc(Cl)c3)nc(N[C@@H]3CCCC[C@@H]3N)nc21`, the growth was 10.6%.
Still for that read-out and setting: for `C[C@]12CC[C@H]3[C@@H](CC4SC(N)=NC45C/C(=N/NC(N)=O)CC[C@]35C)[C@@H]1CCC2=O` (some centres undefined) the value was 108%.
On the same count and under the same terms, for `Fc1ccc(N2COOC3(OOC2)C2CC4CC(C2)CC3C4)cc1` the value was 105%; for `C[C@@]1(CCCCCCCCCc2ccc(O)cc2)C[C@]2(C)OC(=O)C[C@@H]2OO1`, 102%.
As for `[Cl][Hg][n]1c(-c2ccco2)nc2ccccc21`, the growth was 97.5%.
As to `CN1C(=O)N[C@H]2[C@@H]3NC(=O)c4ccc(Br)n4[C@@H]3C[C@]21O`, the growth is -17.4% (active).
For the molecule `C=CC[PH+](c1ccccc1)c1ccccc1.C=CC[PH+](c1ccccc1)c1ccccc1.[Cl][Pt][Cl]`, the growth was 73.9%.
Turning to `CC[C@H](C)[C@H](NC(=O)C12CC(NC(C)=O)(C1)C2)C(=O)N(C)[C@H](C[C@@H](OC(C)=O)c1nc(C(=O)N[C@@H](Cc2ccccc2)C[C@H](C)C(=O)OC)cs1)C(C)C`, the growth was 19.9%.
On to `O=C1C=C(N2C3C4CCC(C4)C32)C(=O)C=C1c1ccccc1` (centres undefined), for which the growth is 107%.
Same read-out and setting: to `CCn1c2ccccc2c2cc(C(=O)c3cccc4c3CCCN4)ccc21` belongs 92.2%.
Consider `Nc1cc2nc3ccccc3nc2cc1N`, for which the growth is 85.6%.
As for `CCOC(=O)C(Cc1ccc(N(CCCl)CCCl)cc1)NC(=O)C(CC(C)C)NC(C)=O` (centres undefined), the growth was 50%.
Consider `Clc1cccc(Cl)c1Cl`, for which the growth was 101%.
Still for that read-out and setting: to `COc1cc([N+](=O)[O-])c2nc(C)ccc2c1[N+](=O)[O-]` belongs 104%; to `O=C(CC1(O)C(=O)N(Cc2ccccc2)c2ccc(F)cc21)c1ccc(C(=O)NCC2CCC3(CC2)OOC2(CCCCC2)OO3)cc1` (centres undefined), -43.2% (active); to `O=C(CCl)c1ccc([N+](=O)[O-])o1`, 42.9%.
As for `C[S+]1C=Cc2ccccc2C1c1ccc(Cl)cc1` (centres undefined), the growth was 85.1%.
Still for that read-out and setting: to `COC(=O)[C@@H](C)C[C@H](Cc1ccc2ccccc2c1)NC(=O)c1csc([C@@H](C[C@H](C(C)C)N(C)C(=O)[C@@H](NC(=O)[C@H]2CCCCN2C)C(C)C)OC(C)=O)n1` belongs 80.2%; to `O=P(N1CC1)(N1CC1)N1CCc2ccccc21`, 105%.
Same read-out and setting: for `O=C1Nc2ccccc2C2c3cccn3-c3ccccc3CN12` (centres undefined) the value was 78.2%; for `COC(=O)[C@@]1(O)C[C@H]2O[C@]1(C)n1c3ccccc3c3c4c(c5c6ccccc6n2c5c31)C(=O)NC4`, -63.1% (active); for `NC(=S)c1cn(C2OC(CO)C(O)C2O)c2ncnc(N)c12` (centres undefined), -12.7% (active).
Regarding `CC[C@H](C)[C@H](NC(=O)c1cccn1C)C(=O)N(C)[C@H](C[C@@H](OC(C)=O)c1nc(C(=O)N[C@@H](Cc2ccccc2)C[C@H](C)C(=O)OC)cs1)C(C)C`, the growth was 7.57% (active).
Consider `OCc1ccc2c(c1)OCO2`, for which the growth was 94.6%.
The same measure, in the same setting: to `C[n+]1c(/C=C/c2ccc(N(CCCl)CCCl)cc2)sc2ccccc21` belongs 73.7%; to `ClCCN(CCCl)Cc1ccc(Nc2ccnc3cc(Cl)ccc23)cc1`, 70.2%.
On the same count and under the same terms, to `Fc1ccc2c(c1)c(-c1nc(-c3c[nH]c4ncccc34)cs1)cn2CCN1CCOCC1` belongs 49.2%.
Turning to `COc1cc2c(=O)n(C3CCCCCCC3)c3c4cc[nH]c4ncc3c2cc1OC`, the growth was 17.8%.
Regarding `Cn1cc(-c2csc(-c3cn(CCN4CCOCC4)c4ccc(F)cc34)n2)c2cccnc21`, the growth was 16.6%.
Regarding `O=C(CC1(O)C(=O)Nc2ccc(Br)cc21)c1ccc(C(=O)NCC2CCC3(CC2)OOC2(CCCCC2)OO3)cc1` (centres undefined), the growth is 61.3%.
Turning to `COc1cc(/C=N/C2=C(C#N)C(c3ccco3)c3c(c4cc(C)ccc4oc3=O)O2)cc(OC)c1OC` (centres undefined), the growth was 86.3%.
On the same count and under the same terms, to `CC1(C)N=C(N)N=C(N)N1c1ccc(CCCCc2ccc(Cl)c(S(=O)(=O)F)c2)c(Cl)c1` belongs 44.2%.
Still for that read-out and setting: to `CC12CCC3C(CCC4Cc5[nH]c6ccccc6c5CC43C)C1CCC2O` (centres undefined) belongs 41.3%.

The subject of the next assay is HOP-62 NSCLC. The description is as above. To be noted: 10 µM unless noted.
For `CO[C@H](C(=O)O)[C@@H]1Cc2cc3cc(OC4CC(OC5CC(O)C(O)C(C)O5)C(O)C(C)O4)c(C)c(O)c3c(O)c2C(=O)[C@H]1OC1CC(OC2CC(OC3CC(C)(O)C(O)C(C)O3)C(O)C(C)O2)C(O)C(C)O1` (some centres undefined), the growth is 20.7%.
On the same count and under the same terms, for `O=C(Nc1ccc(Cl)cc1)Nc1nccs1` the value was 31.7%.
In the case of `CCn1cnc2c(Nc3cccc(Cl)c3)nc(N[C@@H]3CCCC[C@@H]3N)nc21`, the growth was -11.1% (active).
The same measure, in the same setting: to `C[C@]12CC[C@H]3[C@@H](CC4SC(N)=NC45C/C(=N/NC(N)=O)CC[C@]35C)[C@@H]1CCC2=O` (some centres undefined) belongs 75.5%; to `C[C@@]1(CCCCCCCCCc2ccc(O)cc2)C[C@]2(C)OC(=O)C[C@@H]2OO1`, 104%.
Same read-out and setting: for `[Cl][Hg][n]1c(-c2ccco2)nc2ccccc21` the value was 115%; for `CN1C(=O)N[C@H]2[C@@H]3NC(=O)c4ccc(Br)n4[C@@H]3C[C@]21O`, -31.8% (active).
For `CC[C@H](C)[C@H](NC(=O)C12CC(NC(C)=O)(C1)C2)C(=O)N(C)[C@H](C[C@@H](OC(C)=O)c1nc(C(=O)N[C@@H](Cc2ccccc2)C[C@H](C)C(=O)OC)cs1)C(C)C`, the growth was 20.3%.
Same read-out and setting: to `O=C1C=C(N2C3C4CCC(C4)C32)C(=O)C=C1c1ccccc1` (centres undefined) belongs 108%; to `CCn1c2ccccc2c2cc(C(=O)c3cccc4c3CCCN4)ccc21`, 95.7%.
On the same count and under the same terms, for `Nc1cc2nc3ccccc3nc2cc1N` the value was 80.4%; for `CCOC(=O)C(Cc1ccc(N(CCCl)CCCl)cc1)NC(=O)C(CC(C)C)NC(C)=O` (centres undefined), 41%.
With `COC(=O)CCc1c[nH]c2ccc(N(CCCl)CCCl)cc12`, the growth was 47.5%.
Regarding `COc1cc([N+](=O)[O-])c2nc(C)ccc2c1[N+](=O)[O-]`, the growth was 132%.
Same read-out and setting: to `O=C(CC1(O)C(=O)N(Cc2ccccc2)c2ccc(F)cc21)c1ccc(C(=O)NCC2CCC3(CC2)OOC2(CCCCC2)OO3)cc1` (centres undefined) belongs -56.6% (active); to `O=C(CCl)c1ccc([N+](=O)[O-])o1`, 86.4%; to `C[S+]1C=Cc2ccccc2C1c1ccc(Cl)cc1` (centres undefined), 126%.
Still for that read-out and setting: for `COC(=O)[C@@H](C)C[C@H](Cc1ccc2ccccc2c1)NC(=O)c1csc([C@@H](C[C@H](C(C)C)N(C)C(=O)[C@@H](NC(=O)[C@H]2CCCCN2C)C(C)C)OC(C)=O)n1` the value was 64.7%.
For `O=P(N1CC1)(N1CC1)N1CCc2ccccc21`, the growth was 105%.
On to `O=C1Nc2ccccc2C2c3cccn3-c3ccccc3CN12` (centres undefined), for which the growth was 34.5%.
Still for that read-out and setting: for `COC(=O)[C@@]1(O)C[C@H]2O[C@]1(C)n1c3ccccc3c3c4c(c5c6ccccc6n2c5c31)C(=O)NC4` the value was -59.3% (active); for `NC(=S)c1cn(C2OC(CO)C(O)C2O)c2ncnc(N)c12` (centres undefined), -30% (active).
On the same count and under the same terms, to `CC[C@H](C)[C@H](NC(=O)c1cccn1C)C(=O)N(C)[C@H](C[C@@H](OC(C)=O)c1nc(C(=O)N[C@@H](Cc2ccccc2)C[C@H](C)C(=O)OC)cs1)C(C)C` belongs 10.1%.
For `OCc1ccc2c(c1)OCO2`, the growth is 93.5%.
Same read-out and setting: to `C[n+]1c(/C=C/c2ccc(N(CCCl)CCCl)cc2)sc2ccccc21` belongs 52.2%.
On the same count and under the same terms, to `ClCCN(CCCl)Cc1ccc(Nc2ccnc3cc(Cl)ccc23)cc1` belongs 31.3%; to `Fc1ccc2c(c1)c(-c1nc(-c3c[nH]c4ncccc34)cs1)cn2CCN1CCOCC1`, 39.3%; to `COc1cc2c(=O)n(C3CCCCCCC3)c3c4cc[nH]c4ncc3c2cc1OC`, 6.39% (active).
Still for that read-out and setting: for `Cn1cc(-c2csc(-c3cn(CCN4CCOCC4)c4ccc(F)cc34)n2)c2cccnc21` the value was 8.52% (active); for `O=C(CC1(O)C(=O)Nc2ccc(Br)cc21)c1ccc(C(=O)NCC2CCC3(CC2)OOC2(CCCCC2)OO3)cc1` (centres undefined), 31%; for `COc1cc(/C=N/C2=C(C#N)C(c3ccco3)c3c(c4cc(C)ccc4oc3=O)O2)cc(OC)c1OC` (centres undefined), 87.3%.
Turning to `CC1(C)N=C(N)N=C(N)N1c1ccc(CCCCc2ccc(Cl)c(S(=O)(=O)F)c2)c(Cl)c1`, the growth was 18.1%.
On the same count and under the same terms, to `CC12CCC3C(CCC4Cc5[nH]c6ccccc6c5CC43C)C1CCC2O` (centres undefined) belongs 62.8%.
Still for that read-out and setting: to `COC(=O)[C@@H](C)C[C@H](Cc1ccccc1)NC(=O)c1csc([C@@H](C[C@H](C(C)C)N(C)C(=O)[C@@H](NC(=O)[C@H]2CCCCN2C)C(C(F)(F)F)C(F)(F)F)OC(C)=O)n1` belongs 15.1%.
